Source: PubChem BioAssay (Broad Institute)
This is a sample that favours compounds with a hit; in the whole collection about 3.4% have one here.
esBAF inh: inhibitors of esBAF chromatin remodeling in mouse ES cells; Bmi1-luciferase knock-in reporter, 24 h; 100% = twice the neutral-well signal; reporter increase, % at 12.5 µM; hit rate 2% among 350,000; AID 602393; in the data active means activation above about 40%; inconclusive means no clear call, values can overlap the other calls;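 further: 0% = median of the plate's neutral control wells and 100% = double that signal; a rise in the Bmi1 reporter signal indicates esBAF inhibition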
HSF1 inh: HSF1 inhibition. NIH3T3-HGL HSE-luciferase, MG132-induced, luminescence 8 h; hits give low values. activity change, negative = inhibition, % at 7.5 µM (by protocol). hit rate 0.77% among 300,000. AID 2098;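 active means more than half of replicate wells show activity change below -50%, luminescence cut by over half; inconclusive means some wells, but at most half, below -50%; inactive means no replicate well below -50%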;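 further: luciferase reports HSF-1 transcriptional activity via heat shock element; 0% = median of DMSO wells and -100% = zero luminescence signal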
Vif inh: blocks HIV Vif function; HEK293T cells, Vif self-association by quenched fluorescence, imaging, 24 h; inhibition, % at 7.49 µM; hit rate 0.35% among 340,000; in the data active means inhibition above about 50%, passing the limit was not always enough; inconclusive means no clear call, values can overlap the other calls; inactive means below about 31%
HSF-1 act: increases HSF-1 driven luciferase reporter signal; NIH3T3-HGL HSF-1 luciferase reporter, MG132, 8 h; 100% = twice DMSO control signal; activation, % at 9 µM; hit rate 1.7% among 300,000; AID 504408;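 active means mean replicate activation of at least 50% with a set share of replicates each reaching 50%; inconclusive means only one of those two conditions met; inactive means mean below 50% and too few replicates reaching it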;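 further: 0% = median of the neutral control wells and 100% = twice that signal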
Active calls of the source: *; ? = inconclusive; · = no result given; ! = not active in a repeat.

SMILES | esBAF inh | HSF1 inh | Vif inh | HSF-1 act
O=C(NCc1nnc(SCc2ccccc2)n1-c1ccccc1)C12CC3CC(CC(C3)C1)C2 | · | 35 | -2 | 90*
COc1ccc(-c2csc(-c3cccnc3)n2)cc1C | 51* | -8 | 115* | -1
Cc1cc(NC(=O)Nc2ccc(Cl)cc2)no1 | 47* | 6 | 1 | -6
COc1ccc(C(=O)/C=C/C(=O)N(CC(=O)NC2CCCCC2)Cc2ccccc2)c(O)c1 | · | 132 | 8 | 170*
C[C@@H]1CN([C@@H](C)CO)C(=O)c2cc(C#Cc3ccccc3F)cnc2O[C@H]1CN(C)C(=O)Cc1cccnc1 | -3 | · | · | ·
Cc1noc(C)c1NC(=O)Nc1cccc2c1O[C@@H](CN(C)Cc1ccc(C(=O)O)cc1)[C@@H](C)CN([C@H](C)CO)C2=O | -2 | · | · | ·
CCCc1nc2c(=O)n(C)c(=O)nc-2n(C)n1 | -52 | · | 3 | ·
CCCNC(=O)N(C)C[C@@H]1Oc2ncc(-c3ccc(F)cc3)cc2C(=O)N([C@H](C)CO)C[C@@H]1C | 5 | · | · | ·
O=C(Nc1nccs1)c1ccc2c(=O)n3c(nc2c1)CCCCC3 | 53* | 21 | -4 | 19
CCOC(=O)c1nn(-c2ccc3ccccc3c2)cc1O | 51* | 4 | -2 | 9
C=C(C(=O)c1ccccc1)C(C)C(=C)C(=O)c1ccccc1 | · | 59 | 67* | 79*
CCCc1cc(=O)oc2cc(OCc3ccc(C(=O)O)cc3)ccc12 | 53* | -14 | -5 | -23
Cc1ccc(CNC(=O)CS(=O)(=O)Cc2nc(-c3ccccc3F)oc2C)cc1 | -6 | 29 | · | 57*
C[C@@H]1CCCCO[C@@H](CN(C)Cc2ccccc2)[C@@H](C)CN([C@H](C)CO)C(=O)c2cc(NS(=O)(=O)c3ccc(F)cc3)ccc2O1 | -1 | · | · | ·
Cc1cccc(NC(=O)CSc2nc(N)cc(N)n2)c1 | 1 | 12 | 14 | -7
COc1ccc2nc(NC(=O)CCNC(=O)c3ccco3)sc2c1 | 45* | · | -1 | ·
Brc1ccccc1OCCCn1cnc2ccccc21 | 48* | 29 | -4 | 61*
O=C(CC(SCCO)c1ccc2c(c1)OCO2)c1cccs1 (centres undefined) | 84* | 24 | 0 | 40
CO[C@H]1CN(C)C(=O)c2cc(NC(=O)NC(C)C)ccc2OC[C@@H](C)N(Cc2ccc(-c3ccccn3)cc2)C[C@@H]1C | 72* | · | · | ·
COc1ccc(C2=NN(C(=O)CN3CCOCC3)C(c3nc4ccccc4[nH]3)C2)cc1 (centres undefined) | 59* | 5 | -4 | 15
OC[C@@H]1Nc2ccc(-c3cccc(F)c3)cc2[C@H]2[C@@H]1CCN2Cc1ccc(F)cc1 | 9 | · | · | ·
O=C(Cc1cccs1)NCCCc1ccccc1 | 4 | -8 | 11 | -7
CO[C@H]1CN(C)C(=O)c2cc(NC(C)=O)ccc2OC[C@H](C)N(Cc2cccc(F)c2)C[C@H]1C | -15 | · | · | ·
Brc1ccc(-c2csc(/N=C/N3CCCC3)n2)cc1 | 34 | 21 | -10 | 13
Cc1ccc(SCC(=O)Nc2ccc(-c3nc4ccccc4[nH]3)cc2)cc1 | 61* | 12 | · | 22
SMILES | esBAF inh | HSF1 inh | Vif inh | HSF-1 act
CCNc1nc(Nc2ccc(C)c(Cl)c2)c2cnn(C)c2n1 | -2 | -14 | -12 | -10
CC(=O)Nc1ccc(S(=O)(=O)N2c3ccccc3C(C)=CC2(C)C)cc1 | · | -14 | 81* | -13
CO[C@H]1CN(C)C(=O)c2ccc(NC(C)=O)cc2OC[C@@H](C)N(CC2CCCCC2)C[C@H]1C | -2 | · | · | ·
CCOc1cc(/C=C2\CCC/C(=C\c3cc(Cl)c(O)c(OCC)c3)C2=O)cc(Cl)c1O | -69 | 215 | 18 | 316*
C[C@@H]1CN([C@H](C)CO)C(=O)c2cc(C#CCN(C)C)cnc2O[C@H]1CN(C)C(=O)c1ccc(F)cc1 | -1 | · | · | ·
O=C(CSc1nnc(CCc2ccccc2)n1-c1ccc(Cl)cc1)c1ccccc1 | · | -60* | -1 | -71
COc1ccc(C(=O)c2ccc(CC#N)s2)cc1 | 51* | 16 | · | 43
Cn1c(=O)c2c(nc(N/N=C/c3ccc(OC(=O)c4ccco4)cc3)n2Cc2ccc(F)cc2)n(C)c1=O | · | 23 | 0 | 56*
CCCC(=O)Nc1ccc2c(c1)C(=O)N(C)C[C@H](OC)[C@@H](C)CN(C(=O)CC1CC1)[C@H](C)CO2 | -2 | · | · | ·
O=C(NCc1ccc(C(=O)O)cc1)OCc1ccccc1 | · | -54* | -3 | -64
COc1ccccc1N1CC(C)C(=O)NC1=S (centres undefined) | -6 | -56* | -18 | -68
COC(=O)CC/C(O)=C1\C(=O)CC(C)(C)CC1=NCc1nc2ccccc2[nH]1 | 6 | -1 | 77* | 2
CNC(=O)Nc1ccc(C2SCCS2)cc1 | · | 8 | -20 | 31
Cc1ccccc1NC(=O)c1c([N+](=O)[O-])cnn1C | -3 | -11 | 6 | -8
O=C(CNC(=O)c1ccc([N+](=O)[O-])cc1)N/N=C\c1ccc(OC(=O)c2ccccc2)cc1 | -5 | -1 | 50* | -5
CCC(=O)Nc1ccc2c(c1)C(=O)N(C)C[C@@H](OC)[C@@H](C)CN(CC1CCOCC1)[C@H](C)CO2 | 3 | · | · | ·
C[C@@H]1CCCCO[C@@H](CN(C)CC2CCCCC2)[C@@H](C)CN([C@H](C)CO)C(=O)c2cc(NS(=O)(=O)c3ccc(F)cc3)ccc2O1 | 5 | · | · | ·
C[C@@H]1CN([C@@H](C)CO)C(=O)c2cccc(NC(=O)Nc3ccc(C(F)(F)F)cc3)c2O[C@H]1CN(C)Cc1ccc(C(=O)O)cc1 | 2 | · | · | ·
CCOC(=O)c1nnn(CC(=O)N2N=C(c3ccc(Cl)cc3)CC2c2ccccc2)c1C(=O)OCC (centres undefined) | 0 | 20 | -1 | 52*
Oc1ccc(-c2nccc(-c3ccc(Br)cc3)n2)cc1 | ? | 10 | -5 | 21
C[C@H](CO)N1C[C@H](C)[C@@H](CN(C)S(=O)(=O)c2cccs2)Oc2c(NC(=O)Nc3ccc4c(c3)OCO4)cccc2C1=O | 57*! | · | 33 | ·
CC=Cc1ccc2n(c1=O)C[C@@H]1[C@@H](CO)[C@H](C(=O)NCCC)N(C(=O)CC)[C@H]21 (mixture of isomers) | 1 | · | · | ·
CO[C@H]1CN(C)C(=O)c2ccc(NC(C)=O)cc2OC[C@@H](C)N(C(=O)c2ccncc2)C[C@H]1C | -6 | · | · | ·
COc1ccc(/C=C(\C#N)C(=O)Nc2ccccn2)cc1 | 3 | 24 | -8 | 75*
CC(C)C#Cc1ccc([C@H]2[C@@H](C#N)N(C(=O)C3CCC3)[C@H]2CO)cc1 | 17 | · | · | ·
SMILES | esBAF inh | HSF1 inh | Vif inh | HSF-1 act
O=C(CC1C(=O)NCCN1Cc1cccc(Oc2ccccc2)c1)NCCc1ccccn1 (centres undefined) | · | -3 | -2 | 2
CC1CCN(c2ccc(C(=O)NCc3cccs3)cn2)CC1 | 59* | 39 | 3 | 52*
C[C@H]1CN([C@@H](C)CO)C(=O)c2cc(NS(=O)(=O)c3ccccc3)ccc2O[C@@H]1CN(C)S(=O)(=O)c1ccc(Cl)cc1 | 0 | · | · | ·
Cn1c(SCC(=O)NC2CCCCCC2)nnc1-c1ccco1 | · | -2 | 3 | 9
CC(=O)N(C)C[C@H]1Oc2cc(-c3cccnc3)ccc2S(=O)(=O)N([C@@H](C)CO)C[C@H]1C | -2 | · | · | ·
O=[N+]([O-])c1ccc(/C=N\N2CCN(c3ccc(Cl)cc3)CC2)cc1 | 1 | -6 | 5 | 5
